Compound activity: PubChem BioAssay, National Center for Advancing Translational Sciences (NCATS)
D3 antag: antagonists of human D3 dopamine receptor | P35462 | D3R cells, DiscoveRx beta-arrestin luminescence, antagonist mode; active compounds read low | max response, negative = inhibition, % | 360,000 tested, 2.5% active | AID 652054; in the data active = max response below about -50%; inconclusive = no clear call, values can overlap the other calls; note: % is set by controls: 0 for no effect and ±100 for the full control effect
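Cells plated overnight at 1500 cells/well, then exposed to library compounds with dopamine controls for 90 minutes at 37 degrees C. DiscoveRx reagent added for 30–60 minutes at room temperature; luminescence read, quantitative HTS format.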
uPA surface inh: blocks generation of uPA at the cell surface; cell surface uPA generation assay, qHTS; Potency, µM (titrated, usually from 38.3 µM), inactives show at the highest dose activity change, negative = inhibition, actives largely listed as inhibitors; 330,000 tested, 0.31% active; active = well fitted inhibition curve with a large enough effect; inconclusive = small, poorly fitted or top-dose-only effect; inactive = no such curve, though single readings can be large or run the other way; tested in mouse RAW 264.7 cells; note: potency is the fitted concentration of half-maximal effect; % is set by controls: 0 for no effect and ±100 for the full control effect; nearly all actives have a fitted effect of over 55% in size
RGS4 inh: blocks human RGS4-accelerated GTP hydrolysis | P49798 | Transcreener GDP fluorescence polarization, RGS4-accelerated GTP hydrolysis | Potency, µM (highest dose often 114 µM), inactives show at the top dose activity change, negative = inhibition, actives largely listed as inhibitors | 390,000 tested, 0.039% active; active = well fitted inhibition curve with a large enough effect; inconclusive = small, poorly fitted or top-dose-only effect; inactive = no such curve, though single readings can be large or run the other way; note: potency is the fitted concentration of half-maximal effect; % is set by controls: 0 for no effect and ±100 for the full control effect; nearly all actives have a fitted effect of over 75% in size
Target sequence (P49798 whole entry, looked up): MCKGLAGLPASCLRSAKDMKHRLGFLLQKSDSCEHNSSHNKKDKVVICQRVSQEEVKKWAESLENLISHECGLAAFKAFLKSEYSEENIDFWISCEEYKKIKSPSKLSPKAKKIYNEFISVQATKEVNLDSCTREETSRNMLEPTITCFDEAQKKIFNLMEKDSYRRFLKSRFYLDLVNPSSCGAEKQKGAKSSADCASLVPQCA
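MLSMR compounds (23 nl, pin-transferred) preincubated 10 min at room temperature with a 500nM (2x) first reagent, then RGS4 at 900nM (2x) plus Transcreener GDP mix added; fluorescence polarization (620/688 nm) read before and after 90 min at 30 °C.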
DRD3 agonist: agonists of human D3 dopamine receptor; P35462; D3R DiscoveRx beta-arrestin cells, luminescence, 90 min; max activation, %; 410,000 tested, 0.58% active; AID 652048; in the data active = max activation above about 30%; note: 0% is about no effect
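Cells at 1500/well, incubated overnight, then treated with pinned compounds (dopamine as control) for 90 min at 37 degrees C. DiscoveRx reagent added for 30 - 60 minutes at room temperature; luminescence read.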
Numbers without * were called inactive; ? = inconclusive; . = not tested or not shown; [ ] = another dose, or the depositor's remark. Compounds with a hit are over-represented: about 3.1% of the library has one in this group of screens.

SMILES	D3 antag	uPA surface inh	RGS4 inh	DRD3 agonist
Cc1ccc2c(c1)C(=O)C(=O)N2Cc1ccc(Br)cc1	?	4.5µM*	?	-37
CCc1ccccc1Oc1nc(NCc2ccccc2)nc2ccsc12	-52*	.	.	-5
COc1ccc(OCC(=O)Nc2ccccc2C(=O)OCc2cc(=O)n3nc(C)sc3n2)cc1	.	.	0%	8
CN(C)c1ccc(CNc2nc(-c3ccco3)nn2C(=O)c2cccc([N+](=O)[O-])c2)cc1	.	.	0%	2
N#Cc1c(C(F)(F)F)cc(-c2cccs2)nc1SCC(=O)Nc1ccc(F)cc1	.	.	-4%	0
CCNC(=O)C(=O)NCCC1CCCCN1S(=O)(=O)c1cccs1 (configuration not stated)	-54*	-5%	13%	-10
CC1(Oc2ccccc2-c2ccno2)CCN(Cc2csc3ccccc23)C1 (configuration not stated)	-78*	.	.	-21
Cc1[nH]n(-c2ccc([N+](=O)[O-])cc2)c(=O)c1C=NCCc1c[nH]c2ccccc12	1	2%	-23%	37*
COc1cccc(C=NC=Nc2cccc(OC)c2)c1	.	.	212%[56.9 µM]	.
Cc1cccc(CNC(=O)CSCc2cnn(-c3ccccc3)c2-n2cccc2)c1	.	.	-10%	-9
COc1nccnc1NS(=O)(=O)c1ccc(N=Cc2c(C)[nH]n(-c3ccccc3)c2=O)cc1	?	2%	-3%	-11
Nc1c(-c2nc(-c3cccs3)no2)nnn1-c1cccc(F)c1	.	.	-2%	-5
O=C(NCCn1cc(SCc2ccc(F)cc2)c2ccccc21)c1c(F)cccc1F	13	10µM*	1%	6
O=C(CSc1oc(-c2ccccc2)nc1S(=O)(=O)c1ccccc1)c1ccccc1	.	.	-29%	53*
C=CCn1c(-c2cc(OC)cc(OC)c2)n[nH]c1=S	-59*	6%	-29%	-1
Cc1ccc2oc(C(=O)Nc3ccc(S(=O)(=O)Nc4ncccn4)cc3)cc(=O)c2c1	.	.	-16%	4
CCC1CCCCN1CCCCOc1cccc(Cl)c1 (configuration not stated)	-96*	-15%	2%	-21
COc1ccc(CCn2c(N)cc(=O)[nH]c2=O)cc1OC	-86*	-7%	?	-13
COC(=O)C1=CO[C@@H](O)[C@@H]2C(CO)=CC[C@H]12	.	.	-5%[56.9 µM]	.
O=c1oc2ccccc2nc1/C=C(O)/C=C\c1ccccc1	-55*	-15%	-31%	2
O=C(NCc1ccc(Cl)nc1)c1ccc2sc([C@@H]3O[C@H](CO)[C@H](O)[C@H](O)[C@H]3O)nc2c1	-6	.	.	-5
Cc1cccc(OCC(=O)Nc2ccc3c(c2)nc(CN2CCCCC2)n3C)c1	-92*	-10%	-3%	-14
CC(=O)N(CC(O)CN(C(C)=O)c1c(I)c(C(=O)NCC(O)CO)c(I)c(C(=O)NCC(O)CO)c1I)c1c(I)c(C(=O)NCC(O)CO)c(I)c(C(=O)NCC(O)CO)c1I (configuration not stated)	.	.	.	-18
CC(C)CN=Cc1c(O)c([N+](=O)[O-])cc2oc3c(c12)CCCC3	-106*	-7%	1%	-28
COc1ccc(C(=O)N2CCc3cc4c(cc3C2C)OCCCO4)cc1 (configuration not stated)	-20	-16%	7%	44*
SMILES	D3 antag	uPA surface inh	RGS4 inh	DRD3 agonist
CCCn1c(N2CCN(CC(=O)NCc3cccs3)CC2)nc2ccccc21	-67*	-2%	-29%	-3
CC1=CC(=O)C(Sc2ccc(C)cc2)=CC1=O	-92*	.	.	-13
CCc1ccc2occ(CC(=O)Nc3nnc(C)s3)c2c1	.	.	-5%	8
C[C@@H]1CN([C@H](C)CO)C(=O)c2cc(C#CC3CCCCC3)cnc2O[C@H]1CN(C)Cc1cccnc1	22	.	.	2
CC(C)(C)c1ccc(C(=O)Nc2ccc(O)c3c(=O)cc(-c4ccccc4Cl)oc23)cc1	33	5%	3%	119*
COc1ccc(NC(=O)Cn2c(=O)n(Cc3ccccc3OC)c(=O)c3cccnc32)cc1Cl	.	.	-7%	5
O=S(=O)(c1ccccc1)c1nc(-c2ccccc2)oc1N1CCCC1	7	7%	-16%	13
COc1ccccc1CNC(=O)c1cc2cc(C)ccc2n1C	.	.	-11%	8
CCCCOc1ccc(C2=NC(c3ccccc3)=Nc3ccc(OC)cc3N2)cc1	.	.	-7%	-10
NS(=O)(=O)c1ccc(S(=O)(=O)N2CCN(c3nc(-c4cccs4)nc4ccccc34)CC2)cc1	.	.	0%	.
CC(O)CNCCCOc1ccc(Cl)cc1C(C)(C)C (configuration not stated)	-53*	8%	2%	-14
